According to PubChem BioAssay AID449762 (Southern Research Specialized Biocontainment Screening …, 2010):
Among all 330,000 compounds or so, about 1,900 (0.58%) were called active. About 4% were inconclusive and are not listed. Not all results are given here. Results with a measured potency or affinity are listed apart. A number with no mark means an inactive call. No stated cut-off is given here; in the data, inconclusive means inhibition above about 70% without an active follow-up result; inactive means below that.

test: M. tuberculosis growth inhibition, HTS (AID 449762);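 further: bacterial growth assessed after seven days of incubation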; details: M. tuberculosis H37Rv growth inhibition, 7H9 media; at 25 µM; active compounds read high

Compound	inhibition
Cc1cccc(Nc2nc(N)c([N+](=O)[O-])c(N3CCCC(C)C3)n2)c1 (configuration not stated)	10.2%
Cc1ccc(Nc2nc(N)c([N+](=O)[O-])c(N3CCC(C)CC3)n2)cc1C	-4.24%
CC(NC(=O)c1cccnc1)C(c1cccs1)N1CCN(c2ccccc2F)CC1 (configuration not stated)	-3.95%
CC(C)(C)c1ccc(Oc2ccc(N)cn2)cc1	14.1%
O=Cc1ccc(Oc2ccc(F)cc2)nc1	0.87%
O=C(NCc1ccccc1Cl)c1cnc2n(c1=O)CCS2	-6.04%
Cn1cccc1/C=C1/C(=O)NC(=O)N(Cc2ccc(F)cc2)C1=O	11.8%
Cn1cccc1/C=C1\C(=O)NC(=O)N(Cc2ccccc2)C1=O	3.31%
N=C1C(c2nc3ccccc3s2)=C(O)CN1C1CCCCC1	8.1%
COC(=O)c1cc(NC(=O)CN(C)C2CCS(=O)(=O)C2)cc(C(=O)OC)c1 (configuration not stated)	-0.88%
C/C(=N\Nc1nc(C)cc(-c2ccccc2)n1)c1ccccc1	9.83%
COc1cc(N/N=C(\C)c2ccc(O)c(C)c2)nc(-c2ccccc2)n1	40.1%
CC(=O)CC(=O)NC(=NC1CCCCC1)Nc1nc(C)cc(C)n1	43.2%
CN(C)P(=NC(=S)c1cccn1C)(N(C)C)N(C)C	0.74%
Cc1ccc(-n2cccc2C(=O)NS(=O)(=O)c2ccc(C)cc2)cc1	-6.77%
C#CC(=O)CCC1CCCN1C(=O)OC(C)(C)C (configuration not stated)	5.07%
Cc1ccc(S(=O)(=O)N2CCOCC2)cc1NC(=O)COC(=O)C1(C)CC1(Cl)Cl (configuration not stated)	11.2%
Cc1ccn2c(=O)cc(C)nc2c1	-4.1%
Cc1cc(=O)n2ccsc2n1	0.36%
CC(=O)OCn1ncc(N2CCOCC2)c(Br)c1=O	-0.34%
CCOC(=O)c1cnn(CCOC(=O)c2ccc(F)cc2)c1NC(=O)c1ccc(F)cc1	0.06%

Compound	inhibition
COc1cc(OC)cc(C(=O)NC2CCCN(Cc3ccc(Cl)cc3)C2)c1 (configuration not stated)	7.21%
Cc1nnc(SCC(=O)NC(=O)NC(C)(C)C)n1N	4.56%
CC1(C)Cc2c(C#N)c(N3CCOCC3)nc(Cc3ccccc3)c2CO1	1.75%
CCc1nc(N2CCN(C(=O)c3ccccc3)CC2)c(C#N)c2c1COC(C)(C)C2	15.8%
COc1ccc(Cn2c(=O)[nH]c3cc(C(=O)NCCCN4CCCCC4)ccc3c2=O)cc1	-8.19%
CCC1Nc2ncnc(N3CCN(c4ccccn4)CC3)c2N(Cc2ccc(Cl)cc2)C1=O (configuration not stated)	8.22%
Cc1ccccc1N1CCN(CCCN2C(=O)CC(=C(c3ccccc3)c3ccccc3)C2=O)CC1	7.38%
O=C1CC(=C(c2ccccc2)c2ccccc2)C(=O)N1CCCN1CCN(c2cccc(Cl)c2)CC1	59.9%
CCOc1ccccc1NC(=O)Nc1ccc2c(c1)OCO2	0.34%
O=Cc1ccccc1OCc1ccc2c(c1)OCO2	12.1%
COc1ccc(-c2nnc(SC3CCOC3=O)n2C2CCCCC2)cc1OC (configuration not stated)	-0.52%
Cc1ccccc1N1CC(=O)N(c2ccccc2C)CC1=O	-15.8%
Cn1c2ccccc2c(=O)c2ccc(F)cc21	38.4%
COc1ccc(C2/C=C\CN(C(=O)C3CCCC3)[C@H](Cc3ccccc3)C(=O)N2Cc2ccc(F)cc2)cc1 (some centres not stated)	5.26%
COc1ccc(CNC(=O)C2(C)Cc3ccccc3C(=O)O2)cc1 (configuration not stated)	-2.25%
Nc1ccc2nc(-c3ccccc3)c(-c3ccccc3)nc2c1	5.14%
Nc1ccc2nc(-c3ccccc3)[nH]c2c1	-2.77%
O=C(NCc1ccc(F)cc1)C1CCCN(C(=O)NCc2ccccc2)C1 (configuration not stated)	0.48%
CCc1ccc2c(c1)C1(NN=C(c3ccc(C)cc3)S1)C(=O)N2 (configuration not stated)	5.72%
Cc1ccc(C2(CC(=O)O)CCOC(C)(C)C2)cc1 (configuration not stated)	5.71%
Cc1cc(C)c(OCC(=O)Nc2ccccc2N2CCOCC2)c(C)c1	-8.49%

Compound	inhibition
Cc1ccc(CSc2nc3ccccc3c(=O)n2C)cc1	6.4%
Cn1c(SCc2ccccc2)nc2ccsc2c1=O	33.7%
O=C(Nc1cccnc1Cl)c1cc([N+](=O)[O-])ccc1Cl	8.38%
OCCN(Cc1ccccc1)Cc1cccc(C(F)(F)F)c1	20.1%
COc1ccccc1/C=C/C(=O)OCC(=O)N1CCc2ccccc21	4.74%
O=c1[nH]c(C2CCN(S(=O)(=O)c3ccccc3)CC2)nc2c1nnn2Cc1cccc(Cl)c1	4.46%
O=C(c1cccs1)N1CCC(c2nc3c(nnn3Cc3cccc(Cl)c3)c(=O)[nH]2)CC1	6.04%
O=C1CSC(c2ccccc2)N1CC12CC3CC(CC(O)(C3)C1)C2 (configuration not stated)	-2.58%
CCOc1ccc(NC(=O)CN(C)C(=O)c2cc3c(s2)CCC(C)C3)cc1OCC (configuration not stated)	1.11%
COc1ccc(-c2nc(NC(=O)Cn3cnnn3)sc2C)cc1	-7.31%
COc1ccc(-c2nc(NC(=O)CSCCO)sc2C)cc1	2.7%
CCOc1ccc(N2C(=O)CC(NC3CCN(C(=O)c4ccc(F)cc4)CC3)C2=O)cc1 (configuration not stated)	-3%
Cc1cccc(OC(=O)c2cncc(Br)c2)c1	23.5%
O=C(Oc1ccc(Br)cc1)c1cncc(Br)c1	-0.43%
O=C(CCC(=O)Nc1ccc(F)cc1)N/N=C/c1ccc(O)cc1O	-2.52%
CC1CCCCN1Cc1c(O)ccc2c(=O)c(-c3ccc(Cl)cc3)coc12 (configuration not stated)	0.71%
O=C1c2ccccc2C(=O)N1C(CO)C(O)c1ccc([N+](=O)[O-])cc1 (configuration not stated)	-1.67%
O=C(CSC(=S)N1CCOCC1)Nc1ccc(S(=O)(=O)Nc2ncccn2)cc1	-0.18%
O=C(NNc1c2ccccc2nc2ccccc12)c1ccc(O)cc1	13.8%
CCCC(=O)NNc1c2ccccc2nc2ccccc12	-11.4%
